We go through 30 sequences from PMC11006913.

Chain of ALX3 (Homo sapiens, UniProt O95076 139-225, N203S) (O95076 139-225 N203S): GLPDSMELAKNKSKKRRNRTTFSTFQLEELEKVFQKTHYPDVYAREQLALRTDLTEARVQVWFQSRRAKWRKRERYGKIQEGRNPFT
Chain of ALX3 (Homo sapiens, UniProt O95076 139-225, L168Q) (O95076 139-225 L168Q): as the sequence (O95076 139-225 N203S) above, with L30Q, S65N counted along it
Chain of ALX3 (Homo sapiens, UniProt O95076 139-225) (O95076 139-225): as the sequence (O95076 139-225 N203S) above, with S65N counted along it
Chain of PROP1 (Homo sapiens, UniProt O75360 56-141, R99H) (O75360 56-141 R99H): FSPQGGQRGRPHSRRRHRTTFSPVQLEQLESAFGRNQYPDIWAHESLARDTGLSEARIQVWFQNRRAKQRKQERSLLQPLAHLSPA

The target in the first test is MSX2 (Homo sapiens, UniProt P35548 130-214). In words: PBM; 200 nM protein, PBS. The settings on record: dsDNA, one strand shown.
Chain of MSX2 (Homo sapiens, UniProt P35548 130-214) (P35548 130-214): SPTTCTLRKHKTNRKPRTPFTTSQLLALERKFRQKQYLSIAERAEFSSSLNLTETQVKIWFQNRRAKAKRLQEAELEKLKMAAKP
For the sequence CACAATTA, the binding signal is 13.4 upbm affinity estimate (log intensity, higher = more binding, comparable within an allelic series).

Turning to GCGTCGCC, the binding signal was 9.4 upbm affinity estimate (log intensity, higher = more binding, comparable within an allelic series).

Turning to CTCCACGC, the binding signal is 9.47 upbm affinity estimate (log intensity, higher = more binding, comparable within an allelic series).

In the case of CGCGGGAG, the binding signal was 9.23 upbm affinity estimate (log intensity, higher = more binding, comparable within an allelic series).

As for AGTAATAA, the binding signal was 12.5 upbm affinity estimate (log intensity, higher = more binding, comparable within an allelic series).

Another test concerns the target ALX3 (Homo sapiens, UniProt O95076 139-225). In words: PBM; 200 nM protein, PBS. Conditions: dsDNA, one strand shown.
As to AGGTGGGG, the binding signal was 7.86 upbm affinity estimate (log intensity, higher = more binding, comparable within an allelic series).

For the sequence CCCCCCTC, the binding signal is 7.67 upbm affinity estimate (log intensity, higher = more binding, comparable within an allelic series).

As for CCTCCCAG, the binding signal was 7.69 upbm affinity estimate (log intensity, higher = more binding, comparable within an allelic series).

The target in another test is PROP1 (Homo sapiens, UniProt O75360 56-141). In words: PBM; 200 nM protein, PBS. The settings on record: dsDNA, one strand shown.
Chain of PROP1 (Homo sapiens, UniProt O75360 56-141) (O75360 56-141): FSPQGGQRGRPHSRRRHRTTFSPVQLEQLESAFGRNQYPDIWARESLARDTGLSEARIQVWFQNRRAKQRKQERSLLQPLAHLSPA
Consider CCCCCCTC, for which the binding signal is 6.57 upbm affinity estimate (log intensity, higher = more binding, comparable within an allelic series).

Turning to CGGAGCCC, the binding signal was 6.65 upbm affinity estimate (log intensity, higher = more binding, comparable within an allelic series).

On to AGCCGTGG, for which the binding signal was 6.79 upbm affinity estimate (log intensity, higher = more binding, comparable within an allelic series).

The next test has as its target PROP1 (Homo sapiens, UniProt O75360 56-141, R99H). Put plainly: PBM; 200 nM protein, PBS. Conditions: dsDNA, one strand shown.
As for CCCCCCTC, the binding signal is 6.41 upbm affinity estimate (log intensity, higher = more binding, comparable within an allelic series).

Regarding CGGAGCCC, the binding signal was 6.77 upbm affinity estimate (log intensity, higher = more binding, comparable within an allelic series).

Take AGCCGTGG: the binding signal is 6.82 upbm affinity estimate (log intensity, higher = more binding, comparable within an allelic series).

The next test has as its target ALX3 (Homo sapiens, UniProt O95076 139-225, L168Q). Put plainly: PBM; 200 nM protein, PBS. Conditions: dsDNA, one strand shown.
Regarding AGGTGGGG, the binding signal is 7.87 upbm affinity estimate (log intensity, higher = more binding, comparable within an allelic series).

As to CCCCCCTC, the binding signal was 7.57 upbm affinity estimate (log intensity, higher = more binding, comparable within an allelic series).

On to CCTCCCAG, for which the binding signal is 7.76 upbm affinity estimate (log intensity, higher = more binding, comparable within an allelic series).

A further test deals with HOXD13 (Homo sapiens, UniProt P35453 263-343, T313A). In words: PBM; 200 nM protein, PBS. Conditions: dsDNA, one strand shown.
Chain of HOXD13 (P35453 263-343 T313A): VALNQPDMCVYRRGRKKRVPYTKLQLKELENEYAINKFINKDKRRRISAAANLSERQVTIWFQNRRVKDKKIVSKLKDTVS
Turning to AGGGGCTC, the binding signal was 9.7 upbm affinity estimate (log intensity, higher = more binding, comparable within an allelic series).

Take TCGGGCCA: the binding signal is 9.66 upbm affinity estimate (log intensity, higher = more binding, comparable within an allelic series).

In the case of CCCCCCTC, the binding signal was 9.19 upbm affinity estimate (log intensity, higher = more binding, comparable within an allelic series).

As to CTTATAAA, the binding signal is 11.5 upbm affinity estimate (log intensity, higher = more binding, comparable within an allelic series).

With GCAGCGCC, the binding signal was 9.59 upbm affinity estimate (log intensity, higher = more binding, comparable within an allelic series).

On to CCCCCCAC, for which the binding signal is 9.15 upbm affinity estimate (log intensity, higher = more binding, comparable within an allelic series).

Consider CTGCCTCC, for which the binding signal was 9.56 upbm affinity estimate (log intensity, higher = more binding, comparable within an allelic series).

Take AGCCGTGG: the binding signal was 9.83 upbm affinity estimate (log intensity, higher = more binding, comparable within an allelic series).

As for ATTTAATA, the binding signal was 11.8 upbm affinity estimate (log intensity, higher = more binding, comparable within an allelic series).

Take CCCTGCGG: the binding signal is 9.6 upbm affinity estimate (log intensity, higher = more binding, comparable within an allelic series).

In the case of GGAGAACC, the binding signal is 9.73 upbm affinity estimate (log intensity, higher = more binding, comparable within an allelic series).

In the next test the target is HOXC9 (Homo sapiens, UniProt P31274 178-260, R222W). In words: PBM; 200 nM protein, PBS. The settings on record: dsDNA, one strand shown.
Chain of HOXC9 (P31274 178-260 R222W): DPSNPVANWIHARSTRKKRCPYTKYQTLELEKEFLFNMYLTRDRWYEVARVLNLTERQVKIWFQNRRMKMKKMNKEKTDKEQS
ACGTTGGG: the binding signal is 9.77 upbm affinity estimate (log intensity, higher = more binding, comparable within an allelic series).

Consider AGGTGGGG, for which the binding signal was 9.81 upbm affinity estimate (log intensity, higher = more binding, comparable within an allelic series).

As for AGGGGCTC, the binding signal is 9.6 upbm affinity estimate (log intensity, higher = more binding, comparable within an allelic series).

With TCCAGGGA, the binding signal was 9.68 upbm affinity estimate (log intensity, higher = more binding, comparable within an allelic series).

Turning to CCTACTCG, the binding signal is 9.71 upbm affinity estimate (log intensity, higher = more binding, comparable within an allelic series).

CGGGCCAG: the binding signal is 9.77 upbm affinity estimate (log intensity, higher = more binding, comparable within an allelic series).

As for TCGGGCCA, the binding signal is 9.7 upbm affinity estimate (log intensity, higher = more binding, comparable within an allelic series).

With CCCCCCTC, the binding signal is 9.27 upbm affinity estimate (log intensity, higher = more binding, comparable within an allelic series).

On to GAGGGTCC, for which the binding signal is 9.63 upbm affinity estimate (log intensity, higher = more binding, comparable within an allelic series).

In the case of GCAGCGCC, the binding signal is 9.72 upbm affinity estimate (log intensity, higher = more binding, comparable within an allelic series).

Turning to CCCCCCAC, the binding signal was 9.29 upbm affinity estimate (log intensity, higher = more binding, comparable within an allelic series).

For CACGCGGG, the binding signal was 9.63 upbm affinity estimate (log intensity, higher = more binding, comparable within an allelic series).

Regarding CCGGGTAC, the binding signal was 9.63 upbm affinity estimate (log intensity, higher = more binding, comparable within an allelic series).

Regarding CTGCCTCC, the binding signal is 9.6 upbm affinity estimate (log intensity, higher = more binding, comparable within an allelic series).

Turning to CGGAGCCC, the binding signal was 9.51 upbm affinity estimate (log intensity, higher = more binding, comparable within an allelic series).

Consider AGCCGTGG, for which the binding signal was 9.77 upbm affinity estimate (log intensity, higher = more binding, comparable within an allelic series).

CCTCTCCA: the binding signal was 9.7 upbm affinity estimate (log intensity, higher = more binding, comparable within an allelic series).

CCTGCCGC: the binding signal is 9.67 upbm affinity estimate (log intensity, higher = more binding, comparable within an allelic series).

As for GCGTCGCC, the binding signal was 9.77 upbm affinity estimate (log intensity, higher = more binding, comparable within an allelic series).

With ATTTAATA, the binding signal is 11.1 upbm affinity estimate (log intensity, higher = more binding, comparable within an allelic series).

With CCCTGCGG, the binding signal is 9.56 upbm affinity estimate (log intensity, higher = more binding, comparable within an allelic series).

CCTCCCAG: the binding signal is 9.67 upbm affinity estimate (log intensity, higher = more binding, comparable within an allelic series).

Regarding CTCCACGC, the binding signal is 9.78 upbm affinity estimate (log intensity, higher = more binding, comparable within an allelic series).

For the sequence CCCAGGTC, the binding signal was 9.65 upbm affinity estimate (log intensity, higher = more binding, comparable within an allelic series).

Take CGCGGGAG: the binding signal was 9.64 upbm affinity estimate (log intensity, higher = more binding, comparable within an allelic series).

Regarding GGAGAACC, the binding signal was 9.79 upbm affinity estimate (log intensity, higher = more binding, comparable within an allelic series).

Take AGTAATAA: the binding signal was 10.9 upbm affinity estimate (log intensity, higher = more binding, comparable within an allelic series).

The target of a further test is ALX3 (Homo sapiens, UniProt O95076 139-225, L168V). Put plainly: PBM; 200 nM protein, PBS. The settings on record: dsDNA, one strand shown.
Chain of ALX3 (Homo sapiens, UniProt O95076 139-225, L168V) (O95076 139-225 L168V): as the sequence (O95076 139-225 N203S) above, with L30V, S65N counted along it
AGGTGGGG: the binding signal was 7.85 upbm affinity estimate (log intensity, higher = more binding, comparable within an allelic series).

For the sequence CCCCCCTC, the binding signal is 7.44 upbm affinity estimate (log intensity, higher = more binding, comparable within an allelic series).

CCTCCCAG: the binding signal was 7.74 upbm affinity estimate (log intensity, higher = more binding, comparable within an allelic series).

The target in a further test is PROP1 (Homo sapiens, UniProt O75360 56-141, F88S). In words: PBM; 200 nM protein, PBS. Conditions: dsDNA, one strand shown.
Chain of PROP1 (Homo sapiens, UniProt O75360 56-141, F88S) (O75360 56-141 F88S): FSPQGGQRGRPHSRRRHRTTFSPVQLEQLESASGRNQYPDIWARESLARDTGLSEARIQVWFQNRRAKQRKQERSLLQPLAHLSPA
For the sequence CCCCCCTC, the binding signal was 5.9 upbm affinity estimate (log intensity, higher = more binding, comparable within an allelic series).

On to CGGAGCCC, for which the binding signal is 6.36 upbm affinity estimate (log intensity, higher = more binding, comparable within an allelic series).

For AGCCGTGG, the binding signal is 6.72 upbm affinity estimate (log intensity, higher = more binding, comparable within an allelic series).

The target of another test is MSX2 (Homo sapiens, UniProt P35548 130-214, F161Y). Put plainly: PBM; 200 nM protein, PBS. Conditions: dsDNA, one strand shown.
Chain of MSX2 (Homo sapiens, UniProt P35548 130-214, F161Y) (P35548 130-214 F161Y): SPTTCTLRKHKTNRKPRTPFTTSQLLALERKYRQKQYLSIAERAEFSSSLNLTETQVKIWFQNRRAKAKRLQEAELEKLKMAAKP
As for CGGGCCAG, the binding signal was 9.66 upbm affinity estimate (log intensity, higher = more binding, comparable within an allelic series).

Take TCGGGCCA: the binding signal is 9.51 upbm affinity estimate (log intensity, higher = more binding, comparable within an allelic series).

For CACAATTA, the binding signal is 13 upbm affinity estimate (log intensity, higher = more binding, comparable within an allelic series).

With GCGTCGCC, the binding signal was 9.49 upbm affinity estimate (log intensity, higher = more binding, comparable within an allelic series).

Take CTCCACGC: the binding signal was 9.61 upbm affinity estimate (log intensity, higher = more binding, comparable within an allelic series).

With CGCGGGAG, the binding signal is 9.25 upbm affinity estimate (log intensity, higher = more binding, comparable within an allelic series).

As to AGTAATAA, the binding signal was 12.3 upbm affinity estimate (log intensity, higher = more binding, comparable within an allelic series).

For a further test, the target named is HOXA2 (Homo sapiens, UniProt O43364 129-215, Y150S). Put plainly: PBM; 200 nM protein, PBS. Conditions: dsDNA, one strand shown.
Chain of HOXA2 (Homo sapiens, UniProt O43364 129-215, Y150S) (O43364 129-215 Y150S): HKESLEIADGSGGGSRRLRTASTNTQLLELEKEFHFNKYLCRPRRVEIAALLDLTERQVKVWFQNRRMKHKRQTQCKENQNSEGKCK
As for AGGTGGGG, the binding signal was 10.4 upbm affinity estimate (log intensity, higher = more binding, comparable within an allelic series).

Turning to CACGCGGG, the binding signal is 10.4 upbm affinity estimate (log intensity, higher = more binding, comparable within an allelic series).

On to CGGAGCCC, for which the binding signal was 10.1 upbm affinity estimate (log intensity, higher = more binding, comparable within an allelic series).

For CCTGCCGC, the binding signal is 10.4 upbm affinity estimate (log intensity, higher = more binding, comparable within an allelic series).

As for CCCTGCGG, the binding signal is 10.5 upbm affinity estimate (log intensity, higher = more binding, comparable within an allelic series).

Regarding ATTTGTTC, the binding signal was 10.8 upbm affinity estimate (log intensity, higher = more binding, comparable within an allelic series).

Another test concerns the target ALX3 (Homo sapiens, UniProt O95076 139-225, N203S). Put plainly: PBM; 200 nM protein, PBS. The settings on record: dsDNA, one strand shown.
With AGGTGGGG, the binding signal was 7.82 upbm affinity estimate (log intensity, higher = more binding, comparable within an allelic series).

With CCCCCCTC, the binding signal was 7.51 upbm affinity estimate (log intensity, higher = more binding, comparable within an allelic series).

On to CCTCCCAG, for which the binding signal was 7.72 upbm affinity estimate (log intensity, higher = more binding, comparable within an allelic series).

For another test, the target named is HOXA2 (Homo sapiens, UniProt O43364 129-215). Put plainly: PBM; 200 nM protein, PBS. Conditions: dsDNA, one strand shown.
Chain of HOXA2 (Homo sapiens, UniProt O43364 129-215) (O43364 129-215): as the sequence (O43364 129-215 Y150S) above, with S22Y counted along it
For the sequence AGGTGGGG, the binding signal is 7.26 upbm affinity estimate (log intensity, higher = more binding, comparable within an allelic series).

For the sequence CACGCGGG, the binding signal was 7.18 upbm affinity estimate (log intensity, higher = more binding, comparable within an allelic series).

On to CGGAGCCC, for which the binding signal is 7.02 upbm affinity estimate (log intensity, higher = more binding, comparable within an allelic series).

Take CCTGCCGC: the binding signal was 7.06 upbm affinity estimate (log intensity, higher = more binding, comparable within an allelic series).

As for CCCTGCGG, the binding signal is 7 upbm affinity estimate (log intensity, higher = more binding, comparable within an allelic series).

Turning to ATTTGTTC, the binding signal is 9.22 upbm affinity estimate (log intensity, higher = more binding, comparable within an allelic series).
